This note sets out measurements from PubChem BioAssay AID1745853 (National Center for Advancing Translational Sciences (NCATS), 2022).

SMILES strings stand for the structures. Among all 25,000 compounds or so, about 970 (3.9%) were called active. About 8% were inconclusive and are not listed. How the calls were made is not given here. The entries come from a sample that favours actives as a whole.

Common to all, as to assay: Primary Screen for Target Class Profiling of Small Molecule Inhibitors of Methyltransferases
Assay [1] addresses Catechol O-methyltransferase (Homo sapiens) (UniProt P21964). The conditions noted are these: purified enzyme, MTase-Glo SAH luminescence; activity change, negative = inhibition: at 40 µM, stronger effect = lower value; outcome: 40 uM. An excerpt:
(§1) PI: Matthew D. Hall Ph.D. and Quinlin M. Hanson Ph.D.
(§2) National Center for Advancing Translational Sciences (NCATS)
(§3) National Institute of Health (NIH), Rockville, MD
(§4) Target class profiling (TCP) is a chemical biology approach amenable to investigating understudied biological targets. TCP is achieved by developing a generalizable assay platform and applying it to screen a curated set of compound libraries against representative members of a target class. Small molecule methyltransferases (SMMTase) are a subclass of methyltransferase that act on metabolites to modulate signaling pathways, metabolize xenobiotics, or balance the available methyl pool. We screened four curated libraries totaling 27,574 unique compounds against the SMMTases nicotinamide N-methyltransferase (NNMT), phenylethanolamine N-methyltransferase (PNMT), histamine N-methyltransferase (HNMT), glycine N-methyltransferase (GNMT), catechol O-methyltransferase (COMT), and guanidinoacetate N-methyltransferase (GAMT). The data generated by this TCP can be leveraged for informed tool molecule development. For example, in the associated publication we identified a chemotype of HNMT-selective inhibitors. Additionally, we identified a putative SMMTase-selective inhibitor with potential as a tool molecule for studying broader methyltransferase biology.
(§5) High-through put screening assays were developed at the National Center for Advancing Translational Science (NCATS) for the enzymes NNMT, PNMT, HNMT, GNMT, COMT, and GAMT. Enzymatic activity was measured as a function of SAM cofactor conversion using the MTase Glo kit (Promega) for all enzymes. All assays were performed in 1536-well format with substrates and SAM concentrations at KM values. Enzyme concentration and assay timing were optimized for 10-20% SAM conversion. Initial screening of 27,574 compounds was done as single-point assays using the highest compound concentration (40 uM). […] These compounds were replated in 11-point dose response and assayed against NNMT, PNMT, HNMT, GNMT, COMT, GAMT, and a counter-assay. The IC50 and efficacy (maximal response) values were determined for each dose-response curve. These values are also accounted for in the area under the curve (AUC) values.
(§6) PROTOCOL TABLE (as described by Inglese J, Shamu CE and Guy RK. 2007)
(§7) SEQUENCE No. (e.g., 1, 2, 3, etc.); […] (e.g., Cells, Incubation, Reagent, etc.); VALUE; DESCRIPTION.
(§8) 1; Reagent; 2 uL; SMMTase Enzyme (2x) in reaction buffer, columns 1- 48.
(§9) 2; Reagent; 1 uL; SAM (4x) in reaction buffer, columns 1-48.
(§10) 3; Controls; 23 nL; DMSO in column 4; sinefungin in DMSO (0 uM - 40 uM) in 7-point 1:2 dilution series (n = 2) in column 2.
(§11) 4; Compounds; 23 nL; Columns 5-48.
(§12) 5; Reagent; 1 uL; Substrate (4x) in reaction buffer, columns 2-48.
(§13) 6; Time; 20-30 min; Incubation.
(§14) 7; Reagent; 1 uL; MTase-Glo reagent (5X), columns 1-48.
(§15) 8; Time; 30 min; Incubation.
(§16) 9; Reagent; 5 uL; MTase-Glo Detection reagent, columns 1-48.
(§17) 10; Time; 30 min; Incubation, luminescence evolution.
(§18) 11; Detection; Luminescence; ViewLux uHTS Microplate Imager (PerkinElmer).
(§19) NOTES (numbers refer to Sequence numbers above)
(§20) 1, 2, 5. White Medium Binding Greiner 1536-well plates (Cat #789175-F, Greiner Bio-One, Monroe, NC); Reaction buffer: 50 mM Tris, pH 8.0, 3 mM MgCl2, 1 mM EDTA, 50 mM NaCl, 1 mM DTT, and 0.1 mg/mL BSA. Evaporation was prevented by covering assay plates with metal lids containing holes to allow gas diffusion.
(§21) 1. Six SMMTase were profiled: HNMT, GNMT, PNMT, COMT, NNMT, GAMT
(§22) 5. The corresponding substrate was used for each enzyme: HNMT - 5.3 uM Histamine; GNMT - >500 uM Glycine; PNMT - 16.2 uM Norephinephrine; COMT - 13.7 uM Norephinephrine; NNMT - 3.8 uM Nicotinamide; GAMT - 2.5 uM Guanidinoacetate.6, 8, 10. Room temperature
(§23) 6. Final reaction conditions: 10 nM COMT, 5 uM SAM, 15 uM norepinephrine, 50 mM Tris, pH 8.0, 3 mM MgCl2, 1 mM EDTA, 50 mM NaCl, 1 mM DTT, and 0.1 mg/mL BSA; refer to tables 2 and S1 for specific timing.
8. […]

In assay [2] the target is Glycine N-methyltransferase (Homo sapiens) (UniProt Q14749). The conditions noted are these: purified enzyme, MTase-Glo SAH luminescence; measured here: GNMT inhibition; at 40 µM; stronger effect = lower value.
Text: as §1, §2, §3, §4, §5, §6, §7, §8, §9, §10, §11, §12, §13, §14, §15, §16, §17, §18, §19, §20, §21, §22, §23
8. […]

For assay [3], the target named is Guanidinoacetate N-methyltransferase (Homo sapiens) (UniProt Q14353). The conditions noted are these: purified enzyme, MTase-Glo SAH luminescence; measured here: GAMT inhibition; at 40 µM; stronger effect = lower value.
Text: as §1, §2, §3, §4, §5, §6, §7, §8, §9, §10, §11, §12, §13, §14, §15, §16, §17, §18, §19, §20, §21, §22, §23
8. […]

Assay [4] has as its target Histamine N-methyltransferase (Homo sapiens) (UniProt P50135). The conditions noted are these: purified enzyme, MTase-Glo SAH luminescence; measured here: HNMT inhibition; at 40 µM; stronger effect = lower value.
Text: as §1, §2, §3, §4, §5, §6, §7, §8, §9, §10, §11, §12, §13, §14, §15, §16, §17, §18, §19, §20, §21, §22, §23
8. […]

The target in assay [5] is Nicotinamide N-methyltransferase (Homo sapiens) (UniProt P40261). The conditions noted are these: purified enzyme, MTase-Glo SAH luminescence; measured here: NNMT inhibition; at 40 µM; stronger effect = lower value.
Text: as §1, §2, §3, §4, §5, §6, §7, §8, §9, §10, §11, §12, §13, §14, §15, §16, §17, §18, §19, §20, §21, §22, §23
8. […]

Assay [6] addresses Phenylethanolamine N-methyltransferase (Homo sapiens) (UniProt P11086). The note with it: purified enzyme, MTase-Glo SAH luminescence; measured here: PNMT inhibition; at 40 µM; stronger effect = lower value.
Text: as §1, §2, §3, §4, §5, §6, §7, §8, §9, §10, §11, §12, §13, §14, §15, §16, §17, §18, §19, §20, §21, §22, §23
8. […]
On the % scale 0 is the no-effect control and ±100 the full control effect.

Glycine N-methyltransferase (Homo sapiens), sequence (Q14749 whole entry, looked up): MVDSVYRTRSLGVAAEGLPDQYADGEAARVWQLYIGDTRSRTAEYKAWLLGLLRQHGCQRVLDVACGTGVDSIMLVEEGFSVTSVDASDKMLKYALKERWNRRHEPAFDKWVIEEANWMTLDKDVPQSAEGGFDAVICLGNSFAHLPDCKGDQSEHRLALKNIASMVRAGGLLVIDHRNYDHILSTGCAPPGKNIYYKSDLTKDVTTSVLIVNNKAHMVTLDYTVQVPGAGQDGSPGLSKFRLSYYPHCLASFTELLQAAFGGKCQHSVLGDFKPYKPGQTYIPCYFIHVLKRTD
Catechol O-methyltransferase (Homo sapiens), sequence (P21964 whole entry, looked up): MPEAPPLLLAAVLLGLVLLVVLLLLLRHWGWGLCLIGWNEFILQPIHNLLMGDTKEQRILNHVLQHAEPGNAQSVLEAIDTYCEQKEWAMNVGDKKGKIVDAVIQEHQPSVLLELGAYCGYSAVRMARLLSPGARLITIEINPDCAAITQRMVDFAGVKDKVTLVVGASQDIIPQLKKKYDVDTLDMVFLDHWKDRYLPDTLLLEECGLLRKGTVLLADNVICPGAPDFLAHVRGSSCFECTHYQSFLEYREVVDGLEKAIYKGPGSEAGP
Nicotinamide N-methyltransferase (Homo sapiens), sequence (P40261 whole entry, looked up): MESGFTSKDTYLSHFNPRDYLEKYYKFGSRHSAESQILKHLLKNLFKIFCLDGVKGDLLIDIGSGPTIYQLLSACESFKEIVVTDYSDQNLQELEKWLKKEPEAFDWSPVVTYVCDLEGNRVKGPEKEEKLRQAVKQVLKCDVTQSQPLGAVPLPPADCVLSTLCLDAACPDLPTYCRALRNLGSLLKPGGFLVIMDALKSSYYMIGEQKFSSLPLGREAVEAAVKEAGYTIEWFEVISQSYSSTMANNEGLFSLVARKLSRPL
Phenylethanolamine N-methyltransferase (Homo sapiens), sequence (P11086 whole entry, looked up): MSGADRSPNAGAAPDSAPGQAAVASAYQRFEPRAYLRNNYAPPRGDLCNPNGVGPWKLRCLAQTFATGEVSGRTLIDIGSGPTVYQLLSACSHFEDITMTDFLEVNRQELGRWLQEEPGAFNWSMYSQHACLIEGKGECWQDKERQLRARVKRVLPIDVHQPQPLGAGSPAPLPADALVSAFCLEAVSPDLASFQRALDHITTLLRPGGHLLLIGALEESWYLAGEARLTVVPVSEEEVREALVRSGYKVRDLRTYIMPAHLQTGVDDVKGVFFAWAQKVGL
Histamine N-methyltransferase (Homo sapiens), sequence (P50135 whole entry, looked up): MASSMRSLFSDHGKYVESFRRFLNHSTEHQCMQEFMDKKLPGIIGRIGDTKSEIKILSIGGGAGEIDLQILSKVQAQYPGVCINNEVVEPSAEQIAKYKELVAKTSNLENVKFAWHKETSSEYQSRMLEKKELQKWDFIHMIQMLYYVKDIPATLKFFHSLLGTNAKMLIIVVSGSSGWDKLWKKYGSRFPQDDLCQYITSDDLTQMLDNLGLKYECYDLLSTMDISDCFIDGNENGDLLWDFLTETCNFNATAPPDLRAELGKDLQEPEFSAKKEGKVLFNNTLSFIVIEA

As to `O=C1NC(=NC2CCCC2)C2(CCCN([S+](=O)([O-])c3ccccc3)C2)N1c1cccnc1` (stereo not drawn), the activity change, negative = inhibition in assay [1] is -0.276% (inactive); in assay [2], -3.99%; in assay [3], -4.94%; in assay [4], -1.01%; in assay [5], -11%; in assay [6], -21.7%.

With `COC[C@H]1NC(=O)CC[C@H]1C(=O)N1CCN(c2cccc(C)c2)CC1`, the activity change, negative = inhibition in assay [1] is -9.6% (inactive); in assay [2], -5.9%; in assay [3], -7.51%; in assay [4] it was -3.65%; in assay [5], -13.6%; in assay [6] it was -21.5%.

Take `Cc1ccc(C)c(Cn2nc3n(C)c(=O)c4ccc(C(=O)NC5CCCCC5)cc4n3c2=O)c1`: the activity change, negative = inhibition in assay [1] was 4.71% (inactive); in assay [2] it was -4.89%; in assay [3] it was 0.055%; in assay [4] it was 2.18%; in assay [5], 5.92%; in assay [6], 6.36%.

Consider `CCOC(=O)c1ccc(N2C(=O)CSc3c(c4ccccc4n3C)C2C(=O)NCc2ccccc2)cc1` (stereo not drawn), for which the activity change, negative = inhibition in assay [1] is 8.93% (inactive); in assay [2], 13.6%; in assay [3], 0.807%; in assay [4], 10.5%; in assay [5] it was 10.6%; in assay [6], 10.2%.

Regarding `NS(=O)(=O)c1ccc(F)c(C(=O)NCc2noc(-c3ccco3)n2)c1`, the activity change, negative = inhibition in assay [1] was -11.2% (inactive); in assay [2], -7.86%; in assay [3] it was -7.24%; in assay [4], -3.67%; in assay [5], -12%; in assay [6], -1.94%.

For the molecule `CCCCOc1ccc(CNC(=O)c2cc3n(n2)CC(C)(C(=O)NCc2ccccc2)N(C)C3=O)cc1` (stereo not drawn), the activity change, negative = inhibition in assay [1] was 6.54% (inactive); in assay [2] it was 8.47%; in assay [3], 0.793%; in assay [4], 9.19%; in assay [5], 11.5%; in assay [6], 7.21%.

As to `CC1(C(=O)NC2CCCC2)Cn2c(cc3ccccc32)C(=O)N1c1ccc(F)cc1` (stereo not drawn), the activity change, negative = inhibition in assay [1] was 1% (inactive); in assay [2], 0.736%; in assay [3], 0%; in assay [4], 3.74%; in assay [5], 5.9%; in assay [6], 0.017%.

On to `COc1ccccc1N1CCN(C(=O)C[C@@H]2C[C@@H](C(C)C)[C@H](CO)C=C2C)CC1`, for which the activity change, negative = inhibition in assay [1] was -4.58% (inactive); in assay [2] it was -5.78%; in assay [3] it was -7.59%; in assay [4], -2.03%; in assay [5], -11.8%; in assay [6], 3.34%.

Turning to `Cc1ccccc1CN1C(=O)c2cc(-c3cccs3)nn2CC1(C)C(=O)NC1CCCCC1` (stereo not drawn), the activity change, negative = inhibition was 0.113% (inactive) in assay [1]; -0.305% in assay [2]; 0% in assay [3]; 0.259% in assay [4]; 3.22% in assay [5]; -1.18% in assay [6].

`CCCCNC(=O)CCc1nnc2n(CC(C)C)c(=O)c3ccccc3n12`: the activity change, negative = inhibition in assay [1] was 3.12% (inactive); in assay [2], -1.98%; in assay [3], 4.49%; in assay [4], 5.26%; in assay [5] it was 4.71%; in assay [6], -0.917%.

`CNC(=O)[C@@H]1CN(C(=O)c2ccc(OC)cc2C)C[C@H]1COC`: the activity change, negative = inhibition in assay [1] was -1.84% (inactive); in assay [2] it was -2.55%; in assay [3], -4.79%; in assay [4], -1.32%; in assay [5], -3.85%; in assay [6], -0.512%.

For `CN(CCCNC(=O)CCCc1nnc2n3nc(-c4ccccc4)nc3c3ccccc3n12)Cc1ccccc1`, the activity change, negative = inhibition in assay [1] is -4.54% (active); in assay [2], -16.6%; in assay [3], 1.44%; in assay [4] it was -57.9%; in assay [5] it was 0.458%; in assay [6], -4.78%.

In the case of `O=C(CCc1nnc2ccc(NCCCN3CCCC3=O)nn12)NCc1ccccc1Cl`, the activity change, negative = inhibition in assay [1] was 10.2% (inactive); in assay [2], 1.96%; in assay [3] it was 2.26%; in assay [4] it was 10.9%; in assay [5] it was 1.3%; in assay [6], 9.12%.
